An excerpt weighted towards active compounds, which were near 19% of everything screened.
TDP1 block – qHTS Assay for Inhibitors of Tyrosyl-DNA Phosphodiesterase (TDP1). hit rate 0.28% among 350,000. Tyrosyl-DNA phosphodiesterase 1 (Homo sapiens), Q9NUW8. recombinant TDP1, AlphaScreen DNA substrate cleavage. AID 485290, 2010. Potency, µM (highest dose often 130 µM), usual class: inhibitors; further: nearly all actives have a fitted effect of over 40% in size
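Enzyme-compound mixtures sat 15 min at room temperature, followed by a 5 min reaction with 15 nM final substrate and 10 min with AlphaScreen beads. Recombinant human Tdp1 was used at 1 nM final.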
Gal4-VP16 FLuc – VP16 counterscreen qHTS for inhibitors of ROR gamma transcriptional activity. Drosophila S2 Gal4-VP16 UAS-luciferase, luminescence, 20 h. Potency, µM (highest dose often 53.6 µM), usual class: inhibitors. hit rate 3.5% among 310,000;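 further: Gal4-VP16 expression switched on by copper sulfate through the metallothionein promoter; nearly all actives have a fitted effect of over 50% in size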
DT40 TDP1 no CPT – qHTS for Inhibitors of human tyrosyl-DNA phosphodiesterase 1 (TDP1): qHTS in cells in absence of CPT; DT40 Tdp1-/- hTDP1 cells, no CPT, ATP luminescence, 48 h; Potency, µM (doses to about 46.2 µM), most hits filed as inhibitors; hit rate 15% among 420,000; further: nearly all actives have a fitted effect of over 55% in size
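Readout: luminescence from CellTiter-Glo after 30 min in the dark at RT. Cells: DT40 Tdp1-/- with stable hTDP1, 400/well. Exposure: compounds alone, ≥48 hr, 37 °C.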
RORg inh – qHTS for inhibitors of ROR gamma transcriptional activity; Nuclear receptor ROR-gamma (Mus musculus), P51450; Drosophila S2 Gal4-RORgamma UAS-luciferase reporter, 20 h; hit rate 5.4% among 310,000; Potency, µM (doses to about 53.6 µM), usual class: inhibitors; further: nearly all actives have a fitted effect of over 60% in size
Target sequence (P51450 whole entry, looked up, the tested form may be a part): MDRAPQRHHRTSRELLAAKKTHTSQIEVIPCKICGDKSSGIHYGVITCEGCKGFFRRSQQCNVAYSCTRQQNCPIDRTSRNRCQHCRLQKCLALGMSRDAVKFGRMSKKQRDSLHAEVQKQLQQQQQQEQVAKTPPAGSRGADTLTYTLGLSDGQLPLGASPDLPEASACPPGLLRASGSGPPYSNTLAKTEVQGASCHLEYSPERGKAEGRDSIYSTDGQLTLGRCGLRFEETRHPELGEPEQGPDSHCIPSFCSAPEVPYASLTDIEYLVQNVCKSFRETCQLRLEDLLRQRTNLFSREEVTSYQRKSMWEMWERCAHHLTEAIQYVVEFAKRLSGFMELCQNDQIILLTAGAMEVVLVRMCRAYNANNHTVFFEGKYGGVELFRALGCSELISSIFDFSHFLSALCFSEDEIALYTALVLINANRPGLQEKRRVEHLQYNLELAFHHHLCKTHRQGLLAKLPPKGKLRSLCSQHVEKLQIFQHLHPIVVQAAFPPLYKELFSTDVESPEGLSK
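In this cell-based reporter format, copper sulfate (700 uM final) drives Gal4–ROR gamma fusion expression from a metallothionein promoter in Drosophila Schneider cells; compounds preincubated 1 hr, reporter read after 20 hr at ambient temperature.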
DT40 TDP1 CPT – qHTS for Inhibitors of human tyrosyl-DNA phosphodiesterase 1 (TDP1): qHTS in cells in presence of CPT; hit rate 12% among 420,000; chicken DT40 Tdp1-/-;hTDP1 cells + 20 nM CPT, ATP luminescence, 48 h; Potency, µM (titrated, usually from 46.2 µM), usual class: inhibitors; further: nearly all actives have a fitted effect of over 55% in size
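Cell growth measured by CellTiter-Glo luminescence after a minimum 48 h, 37 C compound exposure with 20 nM CPT in Tdp1-knockout DT40 cells stably expressing hTDP1, seeded 400/well; qHTS titration format.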
Each line names hits and unclear results; the compound was inactive in the other large screens. The call rests on the fitted dose curve; in most records, active means well fitted curve in the direction sought with a large enough effect; inconclusive means small, poorly fitted or top-dose-only effect, or another doubt; inactive means no such curve, though single readings can be large; an effect the other way counts as inactive or inconclusive.

COCCCNC(=O)C1CC(=O)N(Cc2ccc(OC)cc2)C1 (stereo not given)	none
O=C(Cc1ccc(Cl)cc1)N/N=C1\CCCc2ccccc21	Gal4-VP16 FLuc inconclusive, DT40 TDP1 no CPT 23.1µM, RORg inh inconclusive, DT40 TDP1 CPT inconclusive
Cc1csc(SCC(=O)Nc2nnc(C)s2)n1	DT40 TDP1 CPT inconclusive
COc1ccc(/C=C/C(=O)NC(=S)NNC(=O)c2cccs2)cc1	Gal4-VP16 FLuc 22µM, DT40 TDP1 no CPT 4.6µM, RORg inh 2µM, DT40 TDP1 CPT 6.5µM
C[C@H]1CN([C@@H](C)CO)C(=O)CCCn2cc(nn2)CO[C@@H]1CN(C)C(=O)Nc1ccnc(N2CCOCC2)c1	none (no result: TDP1 block, Gal4-VP16 FLuc, RORg inh)
O=C(NNC1=NS(=O)(=O)c2ccccc21)c1ccccc1Cl	DT40 TDP1 no CPT inconclusive
COc1ccc(NC2=C(C(C)=O)C(c3ccc(OC)cc3)C(C(C)=O)C(C)(O)C2)cc1 (stereo not given)	DT40 TDP1 no CPT inconclusive
CCN(C(=O)COC(=O)C1=COCCO1)c1ccccc1	DT40 TDP1 no CPT 6.5µM (no result: Gal4-VP16 FLuc, RORg inh)
CC(C)(C)OC(=O)N1CCC(c2c(C(=O)NCc3cccs3)cnn2-c2ccc(F)cc2F)CC1	DT40 TDP1 no CPT inconclusive, DT40 TDP1 CPT inconclusive (no result: Gal4-VP16 FLuc, RORg inh)
O=C(COC(=O)c1ccc(Br)o1)Nc1cccc(S(=O)(=O)N2CCCCC2)c1	none (no result: Gal4-VP16 FLuc, RORg inh)
CN(C)c1ccc(NC(=S)Nc2ccc3c(c2)c(=O)n(C)n3-c2ccc(C(C)(C)C)cc2)cc1	DT40 TDP1 no CPT 12µM, DT40 TDP1 CPT 21µM (no result: TDP1 block, Gal4-VP16 FLuc, RORg inh)
COc1ccc(CCNc2nc3ccccc3n3cnnc23)cc1OC	DT40 TDP1 no CPT inconclusive (no result: TDP1 block)
N#Cc1c(N)n(-c2ccccc2)c(=O)c2cc([N+](=O)[O-])ccc12	DT40 TDP1 no CPT inconclusive, DT40 TDP1 CPT inconclusive
CC1(c2ccccc2Cl)NC(=O)N(CC(=O)Nc2ccccc2OC(F)F)C1=O (stereo not given)	none
COc1cccc(Oc2cn[nH]c2-c2ccc(OC)cc2O)c1	Gal4-VP16 FLuc 12.6µM, DT40 TDP1 no CPT inconclusive, RORg inh 7.08µM, DT40 TDP1 CPT inconclusive
Cc1ccc(CN2CCCn3nc(C(=O)NCc4ccc(N(C)C)cc4)cc3C2=O)cc1	DT40 TDP1 no CPT 13µM, DT40 TDP1 CPT inconclusive (no result: Gal4-VP16 FLuc, RORg inh)
COc1ccc(/C=N/N(C(C)=O)c2nc(-c3ccc(C)cc3)cs2)cc1	DT40 TDP1 no CPT 13µM
Cc1ccc(C(=O)N(Cc2cccnc2)Cc2cc3cc(C)ccc3n3nnnc23)cc1	DT40 TDP1 no CPT inconclusive, DT40 TDP1 CPT 18µM
COc1cccc(-n2c(=O)[nH]cc(C(=O)Nc3ccc4c(c3)OCCO4)c2=O)c1	RORg inh inconclusive, DT40 TDP1 CPT 4.1µM
CC(C)Oc1ccc(Cc2cnc(=S)[nH]c2N)cc1	DT40 TDP1 no CPT inconclusive, RORg inh 11µM
COc1ccc(-c2noc(CN(C)C(=O)CCN3C(=O)[C@H]4CC=CC[C@H]4C3=O)n2)cc1	DT40 TDP1 CPT inconclusive
O=c1cc(-c2ccc(O)c(O)c2)oc2ccccc12	DT40 TDP1 no CPT inconclusive, RORg inh 3.2µM, DT40 TDP1 CPT inconclusive
O=C(CNC(=O)c1ccccc1Br)N/N=C\c1cc([N+](=O)[O-])cc(Br)c1O	Gal4-VP16 FLuc 7.94µM, RORg inh 11.2µM
CCOc1ccc(OCc2cccc(C(=O)N3CCOCC3)c2)cc1	RORg inh inconclusive, DT40 TDP1 CPT inconclusive
Cc1ccc(NC(=O)NC2C(NC(=O)Nc3ccc(C)cc3)N(C)C(=O)N2C)cc1 (stereo not given)	none
O=C(N=C1SC2CS(=O)(=O)CC2N1c1ccccc1)C1CCCCC1 (stereo not given)	none
